Laboratory results: PubChem BioAssay AID504834 (National Center for Advancing Translational Sciences (NCATS), 2011)
Hit rate of the full screen: of about 320,000 compounds, about 22,000 (6.9%) were called active. Another 27% or so got no clear call; they are omitted. Calls follow the shape of the dose curve; as a rule, active = well fitted inhibition curve with a large enough effect; inconclusive = small, poorly fitted or top-dose-only effect, or another doubt; inactive = no such curve, though single readings can be large or run the other way. The entries come from a sample that favours actives as a whole. Entries that show only a call come without a potency.

Test: Primary qHTS for delayed death inhibitors of the malarial parasite plastid, 96 hour incubation
Conditions: P. falciparum luciferase reporter growth; series mostly up to 28.7 µM
From the text: The goal of this screen is to discover new antimalarial compounds that act by inhibiting the development of the apicoplast in the malarial parasite Plasmodium falciparum. The biochemical processes that make this organelle essential for erythrocytic stage parasites are not well understood. However, antibiotics such as azithromycin and tetracycline, which target the apicoplast translational machinery, have a potent antimalarial effect.
We have developed a cell-based assay that measures parasite growth based on the expression of an integrated copy of a firefly luciferase reporter. To detect small molecules that cause this "delayed death" phenotype, erythrocytes infected with the luciferase-expressing parasites were incubated with compounds for either one or two generations, corresponding to 48 and 96 hours, respectively. Compounds that inhibit parasite growth in the second generation, but not the first, should be enriched in antimalarials that target the apicoplast. Growth inhibition is detected by a decrease in luciferase activity.
Assay Provider: David Fidock and Eric Ekland, Columbia University
Keywords: NIH Roadmap, MLPCN, MLI, MLSMR, qHTS, NCGC, qHTS, malaria, luciferase, viability
Four microliters of infected erythrocytes (2% hematocrit, 0.05% parasitemia final concentration) in culture medium were dispensed and the plates incubated for 96 hours at 37 C in 5% CO2. Two microliters of luciferase detection reagent was added and luminescence was detected by a ViewLux (PerkinElmer) reader.
Potency is read from the fitted curve at half-maximal effect.

SMILES | Potency
Cc1ccc(NC(=S)N/N=C2/CCCc3c(C)cc(C)cc32)cc1 | inactive
CCOc1ccc(NC(=O)C/C(C)=N/NC(=O)Cc2cccs2)cc1 | inactive
COc1ccccc1N1CCN(S(=O)(=O)c2ccc(Cl)cc2)CC1 | inactive
CCOCCCNC(=O)C(NC(=O)CNC(=O)c1ccccc1)c1ccc(OC)cc1 (configuration not stated) | inactive
CCCCn1c(N)c(N(CCOC)C(=O)c2cccc(OCc3ccccc3)c2)c(=O)[nH]c1=O | inactive
CN1C2CCC1CC(NC(=O)c1ccc([N+](=O)[O-])cc1)C2 (configuration not stated) | inactive
CCCNC(=O)c1ccccc1NC(=O)CSCc1ccc(OC)cc1 | inactive
O=C(Nc1ccccc1)N1CCN(C(=O)Nc2ccccc2)CC1 | inactive
COc1ccc(CNc2ncnc3ccccc23)cc1 | inactive
OC(c1ccc(Cl)cc1)C(CN1CCOCC1)c1ccccc1 (configuration not stated) | 2.08 µM (active)
O=C(CCNC(=O)c1ccccc1Cl)NCc1ccco1 | inactive
O=C(NCCN1CCN(C(=O)c2cccc([N+](=O)[O-])c2)CC1)C(=O)NCc1ccc(Cl)cc1 | inactive
CCOC(=O)c1c(-c2ccc(C)cc2C)csc1NC(=O)CSc1nnnn1C | inactive
COc1ccc(C2NC(=O)c3ccccc3N2)cc1 (configuration not stated) | inactive
C=CCn1c(=O)c(C(=O)NCc2ccc3c(c2)OCO3)c(O)c2ccccc21 | inactive
O=C(NCc1ccccc1Cl)c1ccc2c(=O)n(CC3CCCO3)c(=S)[nH]c2c1 (configuration not stated) | inactive
Cc1ccc(NC(=O)Nc2ccccc2)c(Br)c1 | 7.38 µM (active)
CSc1nc(-c2ccco2)nn1C(=O)c1ccccc1Cl | inactive
CCOc1cc(/C=N/Nc2cc(C)nc3ccc(C)cc23)ccc1O | inactive
COc1ccc2c(c1)C(NS(=O)(=O)OCC(Cl)(Cl)Cl)CCC2 (configuration not stated) | inactive
O=C(NCc1ccccc1)C1=C[C@@H](c2ccc(C(F)(F)F)cc2)C[C@@H](OCc2ccc(CO)cc2)O1 | 4.65 µM (active)
CCn1cc(C(=O)N2CCN(Cc3ccc4c(c3)OCO4)CC2)c2cc(OC)c(OC)cc2c1=O | inactive
O=C(c1cc(-c2ccncc2)nc2ccccc12)N1CCC2(CC1)OCCO2 | 4.15 µM (active)

SMILES | Potency
COc1ccc(C)cc1Nc1n[n+](-c2ccccc2)c(-c2cccc(Cl)c2Cl)s1 | 13.1 µM (active)
C#Cc1ccc([C@@H]2C=C(C(=O)O)O[C@H](OCCCCO)C2)cc1 | inactive
COc1cc(C2/C(=C(\O)c3ccc4c(c3)CC(C)O4)C(=O)C(=O)N2c2nnc(C)s2)cc(OC)c1OC (configuration not stated) | inactive
O=c1[nH]c(=O)n(-c2ccc(F)cc2)c(O)c1C=NCCN1CCCCC1 | inactive
Cn1nc(C(F)(F)F)c(C(=O)Nc2cccc(C(F)(F)F)c2)c1SCc1ccc(Cl)cc1 | 2.62 µM (active)
CCOC(=O)N1CCN(C(=O)C2CC(c3ccc(F)cc3)=NO2)CC1 (configuration not stated) | 4.65 µM (active)
CCn1cc(CN2CCC(C(=O)Nc3cccc(-c4cccc(Cl)c4)c3)CC2)cn1 | inactive
Cc1ccc(-n2c(C)cc(/C=N/Nc3ccc([N+](=O)[O-])cn3)c2C)c(C)c1 | 10.4 µM (active)
CSc1nnc2ccc(-c3ccc(C)cc3)nn12 | inactive
COc1ccc(NC(=O)c2cc(-c3ccc(C)cc3)on2)cc1 | inactive
O=C(OCC(=O)N1CCOCC1)c1ccc2ccccc2c1 | inactive
Cc1cccc(N2CCN(C(=O)COCc3cc(-c4ccc5c(c4)OCO5)on3)CC2)c1C | inactive
CC(=O)c1nnn(-c2ccc(Cl)cc2C#N)c1C | inactive
O=C1COc2ccc(S(=O)(=O)Nc3ccc(OC(F)(F)F)cc3)cc2N1 | inactive
C=C(C)c1cccc(C(C)(C)NC(=O)NC2CCCC2)c1 | inactive
Cc1csc(NC(=O)CSc2nnc(-c3cccnc3)o2)n1 | inactive
Cc1ccc(C)c(S(=O)(=O)Nc2cc(C)on2)c1 | inactive
CCOC(=O)C1CCCN(S(=O)(=O)c2ccc3c(c2)C(C)(C)C(=O)N3C)C1 (configuration not stated) | inactive
CCCCOc1ccc(CSC(=N)N)cc1[N+](=O)[O-] | 2.33 µM (active)
COc1cccc(COc2ccc(N(C)S(=O)(=O)c3ccccc3)cc2)c1 | inactive
O=C(NCCCN1CCCC1=O)c1ccc(S(=O)(=O)Nc2ccccc2)cc1 | inactive
Cc1ccc(CNC(=O)C2CCN(S(=O)(=O)c3ccc4nc5c(c(C(=O)O)c4c3)CC(C)CC5)CC2)cc1 (configuration not stated) | inactive
COCCN1CCn2c(nc3cc(NS(C)(=O)=O)ccc32)C1 | inactive

SMILES | Potency
Nc1nc(NCc2ccccc2)n(-c2ccccc2)n1 | inactive
COc1ccc(CCNC(=O)CCCCn2c(=O)[nH]c3ccccc3c2=O)cc1OC | inactive
CCC(C)(C)NC(=O)C(c1cccn1C)N(Cc1ccc(C)cc1)C(=O)Cn1nnc2ccccc21 (configuration not stated) | inactive
CCCCCCCN=C(C)c1ccccc1O | inactive
Cc1ccc(OCC(=O)N/N=C/c2ccncc2)cc1 | inactive
Cc1cc(NC(=O)CSCc2nc(-c3cccc(Cl)c3)oc2C)no1 | 11.7 µM (active)
Cc1ccc(C)c(NS(=O)(=O)c2c(C)[nH]c(C)c2C(=O)N2CCCCC2)c1 | inactive
CC(=O)Nc1ccc(NC(=O)c2ccc3c(c2)C(=O)N(c2ccccc2C)C3=O)cc1 | inactive
CC(C)=NN1C(=O)c2ccccc2NC1(C)C | inactive
COc1cccc(CNS(=O)(=O)c2ccc3c(c2)CC(C)N3C(C)=O)c1 (configuration not stated) | 10.4 µM (active)
Cc1cc(OC(C)C(=O)Nc2ccc(S(=O)(=O)Nc3onc(C)c3C)cc2)cc(C)c1Cl (configuration not stated) | 8.28 µM (active)
Cc1nnc(SCC(=O)Nc2ccc(S(=O)(=O)Nc3ccc(Cl)nn3)cc2)s1 | inactive
O=C(Nc1ccccc1N1CCOCC1)c1ccc(OCc2cscn2)cc1 | inactive
CCOc1ccc(-c2nc(C)sc2CC(=O)O)cc1 | inactive
COC(=O)C1(O)CC(C(C)C)=NN1C(=O)c1ccc(Cl)cc1 (configuration not stated) | inactive
CN(C(=O)COC(=O)c1ccc(Br)o1)c1c(N)n(Cc2ccccc2)c(=O)[nH]c1=O | inactive
Cc1ccc(NC(=S)N2CCCC(c3ccccc3)=N2)cc1 | inactive
Cc1cc(C)cc(N(CC(=O)NCC2CCCO2)S(=O)(=O)c2c(C)noc2C)c1 (configuration not stated) | inactive
COCCN1C(=O)N[C@@H](c2ccccc2)C(C(=O)OC)=C1C | inactive
CC(OC(=O)c1ccccc1NCCO)C(=O)Nc1ccnn1C(C)C (configuration not stated) | inactive
NS(=O)(=O)c1ccc(CCNc2nc(C(F)(F)F)nc3ccccc23)cc1 | inactive
